# Measurements taken from PubChem BioAssay AID2088 (The Scripps Research Institute Molecular Screening Center, 2009).
# Test: G2/M cell cycle arrest in HeLa, late-stage follow-up, mechanism study for Wee1 degradation inhibitor project, FACS (AID 2088)
# Details: HeLa Wee1-luciferase degradation, luminescence, G2/M arrest assay, compound-treated cells, stronger effect = higher value, concentration not given here
compound,measurement,value
Cc1ccnc(NC(=O)CCCOc2cc(=O)n(C)c3ccccc23)c1,G2/M cells,30.5%
